In PubChem BioAssay (EPA / NIEHS):
Results filed as inconclusive are left out. Active and inactive are the calls of the source. How the source made its calls, unless noted: active means hit-call score of the fitted dose curve at least 0.9, where 1 is the maximum; inactive means score below 0.9.

What was measured:
[1] = target: Oxysterols receptor LXR-beta (Homo sapiens) (UniProt P55055); assay: ATG_LXRb_TRANS: Attagene TRANS-FACTORIAL HepG2 Assay for human Liver X Receptor beta (LXRb) (AID 2282981; active means hit-call score of the fitted dose curve at least 0.9, where 1 is the maximum); conditions: HepG2 Attagene TRANS GAL4-LXRb reporter, mRNA
In short: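 Multiplexed reporter assay, HepG2, 24 h dosing. Fluorescence of labelled RT-PCR products after capillary electrophoresis gives transcript level; positive fitting direction relative to DMSO.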

[2] = ATG_M_06_TRANS: Attagene TRANS-FACTORIAL HepG2 Assay for M06 Transcription Factor (Internal Marker) (AID 2282983; active means hit-call score of the fitted dose curve at least 0.9, where 1 is the maximum); conditions: HepG2 Attagene TRANS M06 internal marker reporter
In short: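 Background-control reporter readout: after 24 h chemical exposure of transiently transfected HepG2 (GAL4-UAS reporter units), mRNA quantified by RT-PCR with fluorescent labeling and capillary electrophoresis. Gain-of-signal fitting against DMSO baseline.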

[3] = target: Nuclear receptor subfamily 4 group A member 2 (Homo sapiens) (UniProt P43354); assay: ATG_NURR1_TRANS: Attagene TRANS-FACTORIAL HepG2 Assay for human Nuclear Receptor Related Protein 1 (NURR1) (AID 2282985; active means hit-call score of the fitted dose curve at least 0.9, where 1 is the maximum); conditions: HepG2 Attagene TRANS reporter, mRNA readout
In short: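 Endpoint: reporter mRNA increase relative to DMSO. HepG2 cells transfected with reporter units, treated 24 h; RNA processed by RT-PCR, labelling, HpaI digestion and capillary electrophoresis.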

[4] = target: Transcriptional activator Myb (Homo sapiens) (UniProt P10242); assay: ATG_Myb_CIS: Attagene CIS-FACTORIAL HepG2 Assay for human Myeloblastosis (Myb) Proto-Oncogene Transcription Factor (AID 2282986); conditions: HepG2 Attagene CIS-FACTORIAL Myb reporter transcription; actives raise or lower the signal
In short: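 Reporter mRNA is quantified by RT-PCR and capillary electrophoresis 24 h after dosing HepG2 cells transfected with cis-regulated reporter units, which track endogenous transcription factor activity. Gain and loss of signal are fitted versus DMSO baseline.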

[5] = target: Nuclear respiratory factor 1 (Homo sapiens) (UniProt Q16656); assay: ATG_NRF1_CIS: Attagene CIS-FACTORIAL HepG2 Assay for human Nuclear Respiratory Factor 1 (NRF1) Orphan Gene (AID 2282987); conditions: HepG2 NRF1 cis-element reporter, Attagene multiplex; actives raise or lower the signal
In short: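 Endogenous NRF1-driven reporter transcription in transfected HepG2 cells after 24 h treatment. Readout: RT-PCR products, 6-FAM labelled and resolved by capillary electrophoresis; changes fitted both directions relative to DMSO.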

[6] = ATG_NFI_CIS: Attagene CIS-FACTORIAL HepG2 Assay for human Nuclear Factor I (NFI) (AID 2282989); conditions: HepG2 cis-regulatory reporter, NFI response element transcription; actives raise or lower the signal
In short: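 Transient MRTU transfection of HepG2 → 24 h chemical dosing → total RNA, oligo(dT) RT → PCR, 6-FAM primer extension, HpaI cut → capillary electrophoresis. Endpoint fitted bidirectionally relative to DMSO.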

[7] = target: Myc proto-oncogene protein (Homo sapiens) (UniProt P01106); assay: ATG_Myc_CIS: Attagene CIS-FACTORIAL HepG2 Assay for human Myelocytomatosis (Myc) Proto-Oncogene Transcription Factor (AID 2282990); conditions: HepG2, Attagene cis-reporter transcription factor activity; actives raise or lower the signal
In short: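 Fluorescence intensity of reporter-specific cDNA fragments, separated by capillary electrophoresis, gives the signal. Transfected HepG2 cells carrying cis-promoter reporter constructs are incubated with compound for 24 h; DMSO serves as baseline.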

[8] = ATG_NF_kB_CIS: Attagene CIS-FACTORIAL HepG2 Assay for human Nuclear Factor Kappa B (NF-kB) (AID 2282991); conditions: HepG2 Attagene cis-factorial NF-kB reporter mRNA; actives raise or lower the signal
In short: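 Readout is reporter transcript level, gain or loss versus DMSO, measured 24 h post-dose via RT-PCR, fluorescent labelling and capillary electrophoresis. Human HepG2 liver cells carried transiently transfected CIS reporter constructs reflecting endogenous factors.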

[9] = ATG_NRF2_ARE_CIS: Attagene CIS-FACTORIAL HepG2 Assay for human Nuclear Factor Erythroid 2 Related Factor 2 (NFR2) response to Antioxidant Response Elements (ARE) (AID 2282992); conditions: HepG2 Attagene ARE/NRF2 reporter, transcription factor activity; actives raise or lower the signal
In short: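 Endogenous transcription factor activity read out as reporter transcript levels (RT-PCR plus capillary electrophoresis, fluorescence) in transiently transfected HepG2 cells. Measured at 24 h after dosing; gain or loss of signal fitted versus DMSO.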

[10] = ATG_Oct_MLP_CIS: Attagene CIS-FACTORIAL HepG2 Assay for human Octamer-Binding Transcription Factor (Oct) (AID 2282993); conditions: HepG2 Attagene cis-factorial Oct reporter, mRNA; actives raise or lower the signal
In short: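 Transient MRTU transfection of HepG2 → 24 h compound treatment → RNA isolation, reverse transcription, PCR → 6-FAM primer extension, HpaI digest → capillary electrophoresis. Activity fitted both directions against DMSO.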

[11] = target: Cellular tumor antigen p53 (Homo sapiens) (UniProt P04637); assay: ATG_p53_CIS: Attagene CIS-FACTORIAL HepG2 Assay for human p53 Transcription Factor (AID 2282994); conditions: HepG2 p53 cis-element reporter, Attagene mRNA; actives raise or lower the signal
In short: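 Endogenous p53 activity read in transiently transfected HepG2 from a cis-element-driven reporter transcript after 24 h exposure. RNA reverse-transcribed, PCR-amplified, fluorescently labelled and sized by capillary electrophoresis; gain or loss fitted against DMSO baseline.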

[12] = BSK_3C_TissueFactor: BioMAP Diversity Plus: 3C Assay for Tissue Factor Biomarker Activity (AID 2282997); conditions: BioMAP 3C HUVEC, tissue factor biomarker readout; actives raise or lower the signal
In short: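 Tissue factor on primary human umbilical vein endothelium was read by ELISA 24 h after dosing, gain or loss relative to DMSO. Cytotoxicity ran alongside via SRB (0.1%, TCA-fixed, 560 nm).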

[13] = BSK_3C_uPAR: BioMAP Diversity Plus: 3C Assay for Urokinase-type plasminogen activator receptor (uPAR) Biomarker Activity (AID 2282998); conditions: BioMAP 3C HUVEC, uPAR biomarker ELISA; actives raise or lower the signal
In short: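 ELISA readout of uPAR on human vascular endothelium (umbilical vein primary cells), taken 24 h after chemical dosing. Increases and decreases are both fitted relative to DMSO vehicle.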

[14] = BSK_3C_VCAM1: BioMAP Diversity Plus: 3C Assay for Vascular cell adhesion molecule 1 (VCAM1) Biomarker Activity (AID 2282999); conditions: BioMAP 3C HUVEC, VCAM1 ELISA, cytokine-stimulated; actives raise or lower the signal
In short: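 HUVEC primary cells, 24 h compound exposure; VCAM-1 by ELISA; gain/loss of signal fitted bidirectionally vs DMSO baseline.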

[15] = BSK_4H_Eotaxin3: BioMAP Diversity Plus: 4H Assay for Eotaxin 3 Biomarker Activity (AID 2283000); conditions: primary human endothelial cells (HUVEC); actives raise or lower the signal
In short: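 Human umbilical vein endothelial cells (BSK_4H system) dosed with test chemical; Eotaxin-3 (CCL26) measured by ELISA 24 h after dosing. Bidirectional curve fitting relative to DMSO negative control as baseline.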

[16] = target: human Peroxisome Proliferator-activated Receptor alpha (PPARa), PPARA (gene 5465) (UniProt Q07869); assay: ATG_PPARa_TRANS: Attagene TRANS-FACTORIAL HepG2 Assay for human Peroxisome Proliferator-activated Receptor alpha (PPARa) (AID 2283001; active means hit-call score of the fitted dose curve at least 0.9, where 1 is the maximum)
In short: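 HepG2, transient MRTU transfection, 24 h treatment. RT-PCR → FAM labelling → capillary electrophoresis. Fit vs DMSO, positive direction.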

[17] = target: human Peroxisome Proliferator-activated Receptor delta (PPARd), PPARD (gene 5467) (UniProt Q03181); assay: ATG_PPARd_TRANS: Attagene TRANS-FACTORIAL HepG2 Assay for human Peroxisome Proliferator-activated Receptor delta (PPARd) (AID 2283002; active means hit-call score of the fitted dose curve at least 0.9, where 1 is the maximum)
In short: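 Fluorescence from capillary electrophoresis of labelled RT-PCR reporter fragments gives the signal; DMSO sets baseline. Cells: HepG2 transiently carrying GAL4-UAS reporter units plus chimeric nuclear receptor-Gal4 proteins, exposed to chemicals for 24 h.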

[18] = ATG_M_32_TRANS: Attagene TRANS-FACTORIAL HepG2 Assay for M32 Transcription Factor (Internal Marker) (AID 2282984; active means hit-call score of the fitted dose curve at least 0.9, where 1 is the maximum;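 further: transcript level of a background control reporter unit measured by RT-PCR and capillary electrophoresis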); conditions: HepG2 Attagene TRANS M32 internal marker reporter
In short: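 Internal-marker readout from a multiplexed transcription reporter panel. HepG2 cells were transfected with GAL4-UAS reporter units, treated 24 hours, and reporter transcript levels determined by fluorescence after RT-PCR and capillary separation.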

[19] = target: Hepatocyte nuclear factor 4-alpha (Homo sapiens) (UniProt P41235); assay: ATG_HNF4a_TRANS: Attagene TRANS-FACTORIAL HepG2 Assay for human Hepatocyte Nuclear Factor 4 alpha (HNF4a) (AID 2282982; active means hit-call score of the fitted dose curve at least 0.9, where 1 is the maximum); conditions: HepG2 HNF4a transactivation reporter, mRNA readout
In short: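 Endpoint reflects transcriptional activation of a GAL4-UAS reporter by an HNF4a-GAL4 chimera in transfected HepG2 cells, 24 h post-dosing. Fluorescence from RT-PCR products separated by capillary electrophoresis; DMSO baseline.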

Measured: AC50

Chain of Myc proto-oncogene protein (Homo sapiens) (P01106 whole entry, looked up, the tested form may be a part): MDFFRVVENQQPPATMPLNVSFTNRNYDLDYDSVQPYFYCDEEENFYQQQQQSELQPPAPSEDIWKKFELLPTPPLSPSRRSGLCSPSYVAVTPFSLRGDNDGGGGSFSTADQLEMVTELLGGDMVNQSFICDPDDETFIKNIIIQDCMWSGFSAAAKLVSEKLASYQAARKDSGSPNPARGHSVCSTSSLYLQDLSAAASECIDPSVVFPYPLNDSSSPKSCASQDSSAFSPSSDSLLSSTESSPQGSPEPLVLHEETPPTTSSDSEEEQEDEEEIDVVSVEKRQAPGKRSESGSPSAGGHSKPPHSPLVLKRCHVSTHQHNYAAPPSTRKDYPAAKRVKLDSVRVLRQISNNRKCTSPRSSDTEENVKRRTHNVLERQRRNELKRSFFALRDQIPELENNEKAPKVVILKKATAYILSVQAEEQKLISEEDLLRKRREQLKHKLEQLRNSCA
Chain of Nuclear receptor subfamily 4 group A member 2 (Homo sapiens) (P43354 whole entry, looked up): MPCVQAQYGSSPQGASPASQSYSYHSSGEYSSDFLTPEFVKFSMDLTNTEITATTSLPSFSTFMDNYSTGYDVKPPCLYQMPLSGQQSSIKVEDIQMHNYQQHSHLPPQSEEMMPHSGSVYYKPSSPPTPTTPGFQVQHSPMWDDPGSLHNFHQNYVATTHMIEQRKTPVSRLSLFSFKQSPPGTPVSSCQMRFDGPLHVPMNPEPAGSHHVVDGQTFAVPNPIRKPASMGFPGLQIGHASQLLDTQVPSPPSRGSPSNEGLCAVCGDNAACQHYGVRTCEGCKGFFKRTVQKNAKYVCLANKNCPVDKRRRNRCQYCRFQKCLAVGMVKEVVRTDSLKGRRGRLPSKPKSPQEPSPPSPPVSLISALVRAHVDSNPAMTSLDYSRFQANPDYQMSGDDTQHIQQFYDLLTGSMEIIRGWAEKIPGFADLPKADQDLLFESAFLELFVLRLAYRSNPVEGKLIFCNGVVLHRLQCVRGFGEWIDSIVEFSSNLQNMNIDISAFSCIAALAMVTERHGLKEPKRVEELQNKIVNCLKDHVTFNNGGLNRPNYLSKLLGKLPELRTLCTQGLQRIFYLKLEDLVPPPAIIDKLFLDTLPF
Chain of Cellular tumor antigen p53 (Homo sapiens) (P04637 whole entry, looked up): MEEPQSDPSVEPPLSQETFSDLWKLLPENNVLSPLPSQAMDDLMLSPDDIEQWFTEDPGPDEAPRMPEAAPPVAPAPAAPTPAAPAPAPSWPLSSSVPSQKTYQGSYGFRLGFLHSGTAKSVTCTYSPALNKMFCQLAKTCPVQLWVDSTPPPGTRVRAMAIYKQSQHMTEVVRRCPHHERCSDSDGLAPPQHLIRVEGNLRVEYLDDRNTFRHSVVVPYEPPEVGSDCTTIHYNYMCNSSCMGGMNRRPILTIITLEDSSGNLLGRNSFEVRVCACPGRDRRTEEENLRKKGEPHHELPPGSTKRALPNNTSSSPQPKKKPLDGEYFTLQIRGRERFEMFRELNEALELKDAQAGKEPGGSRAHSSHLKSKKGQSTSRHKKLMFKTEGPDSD
Chain of Nuclear respiratory factor 1 (Homo sapiens) (Q16656 whole entry, looked up): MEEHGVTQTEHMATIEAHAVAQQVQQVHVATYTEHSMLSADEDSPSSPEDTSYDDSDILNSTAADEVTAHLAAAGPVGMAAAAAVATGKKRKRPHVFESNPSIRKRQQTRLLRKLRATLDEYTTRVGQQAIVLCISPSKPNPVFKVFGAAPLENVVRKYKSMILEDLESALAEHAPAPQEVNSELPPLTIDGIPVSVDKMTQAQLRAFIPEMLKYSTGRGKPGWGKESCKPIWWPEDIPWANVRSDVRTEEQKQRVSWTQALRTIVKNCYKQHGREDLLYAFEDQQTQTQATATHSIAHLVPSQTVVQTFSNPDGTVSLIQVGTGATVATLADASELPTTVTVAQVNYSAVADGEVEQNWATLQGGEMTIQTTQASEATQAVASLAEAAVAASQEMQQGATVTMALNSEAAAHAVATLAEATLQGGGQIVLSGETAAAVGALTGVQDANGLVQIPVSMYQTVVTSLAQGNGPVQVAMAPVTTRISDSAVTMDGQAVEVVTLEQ
Chain of Oxysterols receptor LXR-beta (Homo sapiens) (P55055 whole entry, looked up, the tested form may be a part): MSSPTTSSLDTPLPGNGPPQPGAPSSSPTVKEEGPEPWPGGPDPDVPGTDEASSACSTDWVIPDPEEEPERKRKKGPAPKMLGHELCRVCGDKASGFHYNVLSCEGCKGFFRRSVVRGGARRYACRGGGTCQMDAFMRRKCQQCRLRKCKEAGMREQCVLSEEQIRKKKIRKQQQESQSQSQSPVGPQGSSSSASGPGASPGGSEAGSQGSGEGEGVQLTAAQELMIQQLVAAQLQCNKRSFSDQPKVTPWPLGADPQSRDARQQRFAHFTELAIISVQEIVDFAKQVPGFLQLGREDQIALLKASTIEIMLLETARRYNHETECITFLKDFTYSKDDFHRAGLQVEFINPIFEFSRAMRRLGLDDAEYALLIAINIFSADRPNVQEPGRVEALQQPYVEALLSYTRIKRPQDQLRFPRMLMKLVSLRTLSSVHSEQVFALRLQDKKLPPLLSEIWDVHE
Chain of human Peroxisome Proliferator-activated Receptor alpha (PPARa), PPARA (gene 5465) (Q07869 whole entry, looked up): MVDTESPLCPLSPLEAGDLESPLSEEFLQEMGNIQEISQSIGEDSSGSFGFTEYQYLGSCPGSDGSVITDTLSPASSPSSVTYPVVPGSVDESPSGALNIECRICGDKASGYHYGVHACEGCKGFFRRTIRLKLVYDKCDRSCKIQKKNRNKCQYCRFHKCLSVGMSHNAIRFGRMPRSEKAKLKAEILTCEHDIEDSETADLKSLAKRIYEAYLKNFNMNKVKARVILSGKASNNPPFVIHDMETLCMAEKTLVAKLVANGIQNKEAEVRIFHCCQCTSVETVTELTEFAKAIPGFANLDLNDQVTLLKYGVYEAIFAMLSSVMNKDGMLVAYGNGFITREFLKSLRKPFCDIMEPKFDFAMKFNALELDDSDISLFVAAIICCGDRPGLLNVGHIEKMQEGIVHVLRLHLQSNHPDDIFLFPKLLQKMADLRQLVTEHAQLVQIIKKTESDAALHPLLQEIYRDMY
Chain of human Peroxisome Proliferator-activated Receptor delta (PPARd), PPARD (gene 5467) (Q03181 whole entry, looked up, the tested form may be a part): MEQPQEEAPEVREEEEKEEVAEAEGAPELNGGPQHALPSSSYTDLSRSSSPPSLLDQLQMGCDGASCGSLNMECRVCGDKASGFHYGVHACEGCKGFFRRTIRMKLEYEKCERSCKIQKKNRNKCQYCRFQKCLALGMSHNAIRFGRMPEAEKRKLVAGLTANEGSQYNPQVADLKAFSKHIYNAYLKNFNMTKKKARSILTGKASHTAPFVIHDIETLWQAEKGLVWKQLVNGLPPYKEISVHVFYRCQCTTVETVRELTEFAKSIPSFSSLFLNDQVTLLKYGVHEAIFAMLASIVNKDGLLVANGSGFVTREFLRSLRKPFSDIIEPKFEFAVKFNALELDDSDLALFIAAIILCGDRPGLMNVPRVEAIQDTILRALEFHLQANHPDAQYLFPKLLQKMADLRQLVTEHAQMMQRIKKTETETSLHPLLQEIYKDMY
Chain of Hepatocyte nuclear factor 4-alpha (Homo sapiens) (P41235 whole entry, looked up, the tested form may be a part): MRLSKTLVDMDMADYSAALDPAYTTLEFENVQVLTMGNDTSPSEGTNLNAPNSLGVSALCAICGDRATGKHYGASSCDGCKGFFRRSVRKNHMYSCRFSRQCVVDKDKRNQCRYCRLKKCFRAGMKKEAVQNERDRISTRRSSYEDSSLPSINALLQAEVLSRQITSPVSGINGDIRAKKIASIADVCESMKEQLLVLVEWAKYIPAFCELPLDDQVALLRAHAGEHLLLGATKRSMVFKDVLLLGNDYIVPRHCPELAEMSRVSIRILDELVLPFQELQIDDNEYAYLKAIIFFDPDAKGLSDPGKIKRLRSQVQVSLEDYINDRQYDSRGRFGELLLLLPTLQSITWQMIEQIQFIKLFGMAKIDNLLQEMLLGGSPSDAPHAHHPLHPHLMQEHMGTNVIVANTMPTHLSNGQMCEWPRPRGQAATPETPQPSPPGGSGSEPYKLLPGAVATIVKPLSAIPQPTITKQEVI
Chain of Transcriptional activator Myb (Homo sapiens) (P10242 whole entry, looked up): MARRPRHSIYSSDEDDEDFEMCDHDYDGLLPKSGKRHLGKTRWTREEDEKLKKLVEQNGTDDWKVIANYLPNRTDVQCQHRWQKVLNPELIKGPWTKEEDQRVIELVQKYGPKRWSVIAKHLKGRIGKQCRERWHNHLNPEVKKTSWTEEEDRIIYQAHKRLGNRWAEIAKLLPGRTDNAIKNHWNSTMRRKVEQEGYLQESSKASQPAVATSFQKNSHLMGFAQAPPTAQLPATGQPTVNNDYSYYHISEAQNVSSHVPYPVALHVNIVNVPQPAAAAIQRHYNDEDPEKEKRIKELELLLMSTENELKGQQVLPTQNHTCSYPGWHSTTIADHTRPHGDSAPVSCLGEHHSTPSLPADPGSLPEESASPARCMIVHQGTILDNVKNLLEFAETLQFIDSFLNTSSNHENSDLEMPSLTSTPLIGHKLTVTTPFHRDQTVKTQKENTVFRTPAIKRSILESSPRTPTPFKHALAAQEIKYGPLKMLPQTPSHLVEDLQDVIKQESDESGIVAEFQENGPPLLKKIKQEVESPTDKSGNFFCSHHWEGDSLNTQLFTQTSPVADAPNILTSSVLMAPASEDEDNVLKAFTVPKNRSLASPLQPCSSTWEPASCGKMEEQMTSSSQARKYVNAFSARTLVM

O=c1[nH]c2ccc(S(=O)CCN3CCC(Cc4ccc(F)cc4)CC3)cc2o1 (configuration not stated)
active: [6] 100 µM | [8] 76.2 µM | [9] 39.4 µM | [10] 64.9 µM
not listed: [18] | [19]
inactive: all other assays above

CC(C)c1cccc(C(C)C)c1N1C(=O)c2ccc(O)cc2C1=O
active: [5] 152 µM | [6] 62.9 µM | [7] 164 µM | [9] 25.2 µM | [10] 76.2 µM | [11] 166 µM | [13] 19 µM | [14] 16.7 µM | [15] 30.8 µM
inactive: [1] | [18] | [3] | [8] | [12] | [17]

Nc1ccc(Nc2ccccc2)cc1
active: [9] 47.1 µM | [10] 32 µM | [12] 0.903 µM | [14] 4.54 µM | [15] 3.97 µM
not listed: [2] | [4] | [17] | [18]
inactive: all other assays above
